Measured values reported in PubChem BioAssay (NCI).
This is part of a sample that, as a whole, favours compounds with a hit. Of some 83,000 tested, about 20% had one in any assay.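 Cell lines were cultured in 96-well plates, exposed to a single compound concentration, and assessed for percent growth 48 hours later.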 Unmarked numbers belong to inactive results. Active and inactive are the calls of the source. How the source made its calls: active means growth percent below 10; inactive means the rest.

Tested on: ACHN renal
Assay: NCI-60 one-dose screen, 48 h (100 = growth as untreated, 0 = no growth, -100 = all killed)
Conditions: 10 µM

| Compound | growth |
| --- | --- |
| COc1cc2cc(C(=O)N3C[C@@H](CCl)c4c3cc(OC(=O)N3CCN(C)[C@@H]5CSSC[C@H]53)c3ccccc43)[nH]c2c(OC)c1OC | -31.2% (active) |
| CC1=C(CCC=O)C2=C(C)C3(CC3)[C@@](C)(O)C(=O)C2=C1 | -100% (active) |
| COC(=O)C[C@](O)(CCC(C)C)C(=O)O[C@@H]1C(OC)=C[C@]23CCCN2CCc2cc4c(cc2[C@H]13)OCO4 | -25.1% (active) |
| O=C(/C=C/c1ccc(Cl)cc1)c1nc2ccccc2n1Cc1ccc(F)cc1 | 23.5% |
| CC[C@]12C=CCN3CC[C@@]4(c5ccc(OC)cc5N(C)[C@H]4[C@@](O)(C(=O)OC)[C@@H]1OC(=O)CCC[P+](C1CCCCC1)(C1CCCCC1)C1CCCCC1)[C@@H]32 | 32% |
| CC1=C2C(=C[C@@](C)(COP(=O)(Oc3ccccc3)Oc3ccccc3)[C@@H]2O)C(=O)[C@@](C)(O)C12CC2 | -56.8% (active) |
| CC(=O)Oc1ccccc1C(=O)NC([Se])=NC1CCCCC1 | 20.2% |
| CCOP(=O)(CC(F)(F)C(F)(F)F)OCC | -23.1% (active) |
| CC(C)C[C@H](NC(=O)CNC(=O)C[C@H]1O[C@@H]2OC3(C)CC[C@H]4[C@H](C)CC[C@@H]([C@H]1C)[C@@]24OO3)B(O)O | 7.48% (active) |
| C[C@H]1[C@@H](Oc2ccc(-c3cn(-c4ccnc5cc(Cl)ccc45)nn3)cc2)O[C@@H]2OC3(C)CC[C@H]4[C@H](C)CC[C@@H]1[C@@]24OO3 | 14.3% |
| C[C@H]1[C@H](OC(=O)CCC(=O)N(CCCc2cn(-c3ccc([N+](=O)[O-])cc3)nn2)CCNc2ccnc3cc(Cl)ccc23)O[C@@H]2OC3(C)CC[C@H]4[C@H](C)CC[C@@H]1[C@@]24OO3 | 37.5% |
| COc1cc2cc(C(=O)N3C[C@@H](CCl)c4c3cc(OC(=O)N3CCN(C)[C@@H]5CSSC[C@@H]53)c3ccccc43)[nH]c2c(OC)c1OC | -41.3% (active) |
| COc1cc2cc(C(=O)N3C[C@@H](CCl)c4c3cc(OC(=O)N3CCN(C(=O)CCC(=O)N5CCN(C)CC5)[C@@H]5CSSC[C@@H]53)c3ccccc43)[nH]c2c(OC)c1OC | -31.6% (active) |
| COC(=O)c1ccc(-n2cc(CCCN(CCNc3ccnc4cc(Cl)ccc34)C(=O)CCC(=O)O[C@@H]3O[C@@H]4OC5(C)CC[C@H]6[C@H](C)CC[C@@H]([C@H]3C)[C@@]46OO5)nn2)cc1 | 36.3% |
| O=C([Se]C1C=CCCC1)c1ccc(C(=O)[Se]C2C=CCCC2)s1 (centres undefined) | -67% (active) |
| O=C(/C=C/c1cccc(Br)c1)c1nc2ccccc2n1Cc1ccc(F)cc1 | 40.7% |
| CC[C@]12C=CCN3CC[C@@]4(c5ccc(OC)cc5N(C)[C@H]4[C@@](O)(C(=O)OC)[C@@H]1OC(=O)CCC[P+](c1ccc(C)cc1)(c1ccc(C)cc1)c1ccc(C)cc1)[C@@H]32 | -97.8% (active) |
| O=C(NC([Se])=NC1CCCCC1)c1ccccc1 | 34.5% |
| O=C(/C=C/c1ccc(F)cc1)c1nc2ccccc2n1Cc1ccc(F)cc1 | -45.4% (active) |
| O=C(/C=C/c1ccccc1)c1nc2ccccc2n1Cc1ccc(Br)cc1 | -74.5% (active) |

| Compound | growth |
| --- | --- |
| C=CC[Se]C(=O)c1cncc(C(=O)[Se]CC=C)c1 | -12.9% (active) |
| COc1ccc(OC)c(/C=C/C(=O)c2nc3ccccc3n2Cc2ccc(F)cc2)c1 | -48.2% (active) |
| O=C(/C=C/c1ccc(F)cc1)c1nc2ccccc2n1Cc1ccc(Br)cc1 | -73.9% (active) |
| CC[C@]12C=CCN3CC[C@@]4(c5ccc(OC)cc5N(C)[C@H]4[C@@](O)(C(=O)OC)[C@@H]1OC(=O)CCCC[P+](c1ccc(C)cc1)(c1ccc(C)cc1)c1ccc(C)cc1)[C@@H]32 | -99.3% (active) |
| CC(C)N=C([Se])NC(=O)c1cccs1 | 47.2% |
| CC1=C(CCC=NNC(N)=O)C2=C(C)C3(CC3)[C@@](C)(O)C(=O)C2=C1 | -37.7% (active) |
| Cc1ccc2[nH]c(=S)n(-c3ccc(F)cc3)c(=O)c2c1 | 101% |
| C#CC[Se]C(=O)c1ccc2n[se]nc2c1 | 35.6% |
| CC1=C(COCCOC(=O)c2ccc(S(=O)(=O)F)cc2)C2=C(C)C3(CC3)[C@@](C)(O)C(=O)C2=C1 | -19.3% (active) |
| CC12CCC3(CCC(=O)NCCCNc4ccnc5cc(Cl)ccc45)[C@@](C)(OO[C@]3(C)O1)O2 | -10.1% (active) |
| O=C(/C=C/c1ccc(Br)cc1)c1nc2ccccc2n1Cc1ccc(Br)cc1 | -38.2% (active) |
| COC(=O)CCn1c(-c2ccc(-n3cc(-c4ccc(O[C@H]5O[C@@H]6OC7(C)CC[C@H]8[C@H](C)CC[C@@H]([C@H]5C)[C@@]68OO7)cc4)nn3)cc2)nc2ccccc21 | 8.18% (active) |
| CC1=C(C=O)C2=C(C)C3(CC3)[C@@](C)(O)C(=O)C2=C1 | -61.1% (active) |
| N#C[Se]CC(=O)Nc1cccc(C(F)(F)F)c1 | -38% (active) |
| CCC[Se]C(=O)c1ccc(C(=O)[Se]CCC)s1 | -63.3% (active) |
| C[C@H]1[C@@H](CC(=O)N[C@@H](Cc2coc3ccccc23)B(O)O)O[C@@H]2OC3(C)CC[C@H]4[C@H](C)CC[C@@H]1[C@@]24OO3 | 13.2% |
| O=C(/C=C/c1ccco1)c1nc2ccccc2n1Cc1ccc(F)cc1 | 79.1% |
| COC(=O)C[C@](O)(CCC(C)C)C(=O)O[C@H]1C(OC)=C[C@@]23CCCN2CCc2cc4c(cc2[C@@H]13)OCO4 | -23.3% (active) |
| C[C@H]1[C@H](OC(=O)CCC(=O)N(CCCc2cn(-c3ccc(C#N)cc3)nn2)CCNc2ccnc3cc(Cl)ccc23)O[C@@H]2OC3(C)CC[C@H]4[C@H](C)CC[C@@H]1[C@@]24OO3 | 44.5% |
